# FBA Mtb inh – Mtb fructose-bisphosphate aldolase inhibition; P9WQA3; purified M. tuberculosis FBA, fluorescence read-out; inhibition, % at 1 µM; actives 2.3% (n = 360,000); AID 588726; in the data active means inhibition above about 27%;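 further: 0% = vehicle and 100% = reference inhibitor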
# Target sequence (P9WQA3 whole entry, looked up): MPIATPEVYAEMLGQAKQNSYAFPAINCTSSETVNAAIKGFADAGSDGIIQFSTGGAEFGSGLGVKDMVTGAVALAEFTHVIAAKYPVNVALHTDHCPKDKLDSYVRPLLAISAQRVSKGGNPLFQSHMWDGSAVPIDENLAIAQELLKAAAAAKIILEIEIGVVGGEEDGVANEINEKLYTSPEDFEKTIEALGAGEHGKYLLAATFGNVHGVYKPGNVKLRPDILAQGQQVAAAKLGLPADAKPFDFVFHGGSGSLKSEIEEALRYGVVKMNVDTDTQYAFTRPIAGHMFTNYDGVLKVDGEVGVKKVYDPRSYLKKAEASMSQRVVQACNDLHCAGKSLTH
# Mtb UGM inh – blocks M. tuberculosis UGM enzyme. P9WIQ1. purified UGM, fluorescence polarization probe displacement. actives 0.06% (n = 320,000). AID 504406. inhibition, % at 10 µM; in the data active means inhibition above about 10%, passing the limit was not always enough
# FadD28 binding – blocks FadD28 binding to the bisubstrate probe. fluorescence polarization. inhibition, % at 12.5 µM. actives 0.22% (n = 360,000). AID 588549; in the data active means inhibition above about 8.5%, passing the limit was not always enough
# Mtb hypoxia inh – inhibitors of hypoxia-regulated fluorescent reporter in Mycobacterium tuberculosis; M. tuberculosis hypoxia-regulated fluorescent reporter, fluorescence; fluorescence inhibition, % (concentration not given with the values); actives 0.1% (n = 300,000); in the data active means fluorescence inhibition mostly above about 23%, no sharp cut-off; inactive means mostly below about 17%
# Rv3671c inh – Rv3671c (M. tuberculosis) protease inhibition | AID 2606 | P9WHR9 | inhibition, % at 5.96 µM | actives 0.048% (n = 320,000); in the data active means inhibition above about 38%;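 further: extracellular domain of Rv3671c used as enzyme; 0% = enzyme with DMSO and 100% = no enzyme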
# GDH-TPI inh – inhibits GDH-TPI coupling enzymes, artifact for Mtb FBA screen; GDH-TPI coupled enzyme counterscreen, NADH absorbance; inhibition, % at 4.8 µM; actives 1.2% (n = 360,000); AID 588335; in the data active means inhibition above about 30%;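 further: 0% = DMSO wells and 100% = wells lacking the enzyme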
# Active calls of the source: *; nt = not tested or not shown; + = active, no number. Most compounds without a hit are left out; they make up all but 3.5% or so of the library.
SMILES,FBA Mtb inh,Mtb UGM inh,FadD28 binding,Mtb hypoxia inh,Rv3671c inh,GDH-TPI inh
COc1ccc(C2C3C(=O)N(C(C)(C)C)C(=O)C3[C@]3(C)C(=O)N(c4ccccc4)C(=O)N23)cc1 (stereo not given in full),nt,nt,nt,-1.1,nt,nt
C#CCOCCOCCOCCNc1nc(N2CCN(C(=O)CCCCCCCCCCNC(=O)[C@H]([C@@H](C)CC)n3cc(CCCCN=C(N)N)nn3)CC2)nc(N2CCN(C(=O)CCCCCCCCCCNC(=O)[C@@H]([C@H](C)O)n3cc(C)nn3)CC2)n1,0.6,0.4,15.0*,nt,-26.4,7.6
CCOc1cc(/C=C2\NC(=O)NC2=O)ccc1OC(C)C(=O)O (stereo not given),-0.9,1.5,0.5,-1.8,-3.4,47.2*
CC(=NNC(=O)C(N)=O)c1ccc(Br)cc1,nt,nt,nt,-0.7,nt,nt
CCC(C)N1CCN(C(=O)C2CCN(S(=O)(=O)c3c(C)noc3/C=C/c3ccco3)CC2)CC1 (stereo not given),-0.5,-2.0,-2.5,-4.5,-2.1,37.9*
COC(=O)C1=C(c2ccc(S(C)(=O)=O)cc2)CC2CCC1N2C(=O)NCCO (stereo not given),nt,nt,nt,-0.7,nt,nt
COc1cccc(C(=O)NN=C(C)c2ccc(NC(=O)Cc3ccccc3)cc2)c1OC,nt,nt,nt,-1.4,nt,nt
O=C(Oc1ccc2c(=O)c(Oc3ccc4ccccc4c3)coc2c1)c1cncc(Br)c1,29.9*,-1.6,-3.6,nt,-11.9,3.0
O=C(Nc1nnc(SCc2ccc(F)cc2)s1)c1ccco1,1.0,0.2,0.0,-2.6,-12.2,41.0*
COc1cc(/C=N/N=C2/NC(=O)C(c3ccccc3)S2)ccc1O (stereo not given),-4.5,-1.6,-1.1,nt,0.9,53.7*
ON=C1CCSc2ccccc21,nt,nt,nt,10.3,nt,nt
CCN1CCN(c2ccc(S(=O)(=O)N3CCOCC3)cc2NC(=O)/C=C/c2ccc(OC)c(OC)c2)CC1,4.9,-2.8,-0.4,nt,4.8,33.8*
O=c1c2ccccc2nnn1CSc1ccc2c(c1)OCCO2,152.4*,1.3,-4.4,5.5,1.9,3.3
COc1cccc(OC)c1C(=O)Nc1nnc(-c2cccs2)s1,13.1,-0.3,-4.2,2.9,-1.1,29.3
CC(=O)n1cc(C=NNC(=O)c2ccc([N+](=O)[O-])cc2)c2ccccc21,nt,nt,nt,2.6,nt,nt
O=C(O)C1CCN(C(=O)COc2ccc3c(c2)oc(=O)c2ccccc23)CC1,138.4*,-1.6,-3.6,nt,0.1,10.8
CCN(CC)Cc1c(O)ccc2cc(-c3nc4ccccc4n3C)c(=O)oc12,+,1.1,1.5,2.1,4.3,12.1
COC(=O)C(=NNc1ccccc1C)Sc1nnc(C(O)c2ccccc2)n1-c1ccccc1 (stereo not given),nt,nt,nt,8.4,nt,nt
CCOc1ccc(/C=N/NC(=O)c2cc3c(OC)cc(OC)c(OC)c3[nH]2)cc1,0.7,1.0,0.8,nt,21.7,33.5*
O=C(/C=C/NCc1cccnc1)C(F)(F)C(F)(F)F,1.0,2.2,0.4,-0.4,-3.2,7.6
O=C(Nn1c(O)c(C=C2N=c3ccccc3=N2)sc1=S)c1ccc(Cl)cc1,-8.7,-1.9,48.2*,4.8,-14.7,11.4
Cc1ccc(S(=O)(=O)Nc2nc(C)cc(NN=Cc3ccc(O)cc3)n2)cc1,nt,nt,nt,-4.3,nt,nt
O=C(O)c1cc(-c2cccs2)nc2cc3c(cc12)OCCO3,+,1.4,-2.6,nt,2.9,8.9
CC(C)(C)c1ccc2c(c1)OC(C(=O)NN=Cc1ccccn1)CO2 (stereo not given),nt,nt,nt,-6.1,nt,nt
CCC(C)C(C)=NNC(=O)c1cn(-c2ccccc2)nc1-c1ccccc1 (stereo not given),nt,nt,nt,2.0,nt,nt
SMILES,FBA Mtb inh,Mtb UGM inh,FadD28 binding,Mtb hypoxia inh,Rv3671c inh,GDH-TPI inh
O=C(Oc1ccc(C=NNC(=O)c2ccccc2O)cc1)c1ccccc1,nt,nt,nt,5.9,nt,nt
CN(C)CCN1C(=O)C(=O)C(=C(O)c2ccc(OCc3ccccc3)cc2)C1c1ccncc1 (stereo not given),nt,nt,nt,8.9,nt,nt
COc1ccc(-c2c(C#N)c(N)nc3c2CCCCCC3)cc1OC,-4.9,-1.4,1.5,19.2,6.6,6.4
CC(C)(C)c1cc[n+](-c2[nH]c(=O)sc2/C=N/N=C(\[O-])c2cccnc2)cc1,-3.2,-0.9,-3.9,nt,-9.0,32.5*
Cc1c(C(=O)NN=Cc2cccnc2)sc(N)c1C#N,nt,nt,nt,-3.8,nt,nt
Nc1ccc(C(=O)N/N=C/c2cn(Cc3ccc(F)cc3)c3ccccc23)cc1,1.9,-4.9,5.7,nt,nt,32.8*
COCCNC(=O)CCSc1nc(-c2ccc(OC)cc2)cc(C(F)(F)F)n1,22.1,1.3,0.4,nt,0.1,35.6*
Cn1c(=O)n(C)c2cc(C=N/N=C3/NC(=O)C(CC(=O)O)S3)ccc21 (stereo not given),nt,nt,nt,6.3,nt,nt
O=c1[nH]ncc(NN=Cc2ccncc2)c1Cl,nt,nt,nt,7.1,nt,nt
O=C1/C(=C\c2ccccc2)SC(=S)N1CCC(=O)N1CCCCC1CCO (stereo not given),-2.3,2.6,-3.0,6.7,2.0,9.2
O=C(COC(=O)c1ccc(O)cc1O)Nc1cccc2ccccc12,-1.8,-1.8,12.0*,18.8,-12.5,1.8
Cc1ccc(NC(=O)CCC(=O)NN=Cc2ccc(O)cc2O)cc1,nt,nt,nt,5.5,nt,nt
CCCOc1cccc(-c2nnc(NC(=O)c3ccco3)s2)c1,9.8,1.5,-0.7,-12.1,-1.5,49.1*
Cc1c(C(=O)N2CCc3ccccc32)cnn1C,5.0,0.0,0.1,-4.5,-4.7,0.4
CNC(=S)N1N=C(c2cccs2)CC1c1ccc(OC)cc1 (stereo not given),2.8,0.4,-8.1,1.8,0.4,47.9*
COC(=O)C1=C(c2ccc(Cl)c(C(F)(F)F)c2)CC2CCC1N2C(=O)NCc1ccco1 (stereo not given),nt,nt,nt,-0.2,nt,nt
COc1ccc(C=NNC(=O)c2cccc([N+](=O)[O-])c2)cc1OS(=O)(=O)c1ccc(C)cc1,nt,nt,nt,7.9,nt,nt
CCN(CC)S(=O)(=O)c1ccc2c3c(cccc13)C(=O)N2,6.3,-1.0,-2.0,7.5,-1.3,16.0
O=C(O)c1ccc(/C=N/NC(=S)NCCN2CCOCC2)cc1,-4.8,-0.6,-1.0,nt,-2.5,46.3*
CCCCn1c(=NC(=O)c2ccco2)c(C(=O)OCC)cc2c(=O)n3ccccc3nc21,196.5*,0.0,-1.4,2.8,4.9,8.0
O=C(N/N=C/c1cn(Cc2cccc(F)c2)c2ccccc12)c1cc(O)cc(O)c1,1.2,-1.2,17.0*,nt,nt,25.4
Cc1cc2[nH]c(=O)c(=O)[nH]c2cc1S(=O)(=O)NC1CCCCC1C (stereo not given),31.7*,-5.1,-4.6,nt,5.8,20.8
CC(=O)C(=Nc1ccc(Cl)cc1Cl)NNc1cccc(Cl)c1,0.9,-0.4,0.1,nt,-4.2,31.0*
Cc1cccn2c(=O)c3cc(C#N)c(=NC(=O)c4cccs4)n(CCCOC(C)C)c3nc12,+,2.4,-1.5,-4.7,-0.9,12.2
CC(C)NC(=O)N(C)CC1Oc2c(NS(=O)(=O)c3cccs3)cccc2C(=O)N(C(C)CO)CC1C (stereo not given),nt,nt,nt,4.2,nt,nt
SMILES,FBA Mtb inh,Mtb UGM inh,FadD28 binding,Mtb hypoxia inh,Rv3671c inh,GDH-TPI inh
CCOC(=O)c1c(-c2ccc(OC)cc2)oc2ccc(OCC(N)=O)cc12,+,0.3,-0.7,5.8,-6.0,-1.7
NS(=O)(=O)c1ccc(CNC(=O)Cc2ccccc2F)cc1,4.2,-0.1,-1.5,-0.3,-2.1,-1.2
Cc1cc(C(=O)N/N=C/C=C/c2ccc(Br)cc2)n[nH]1,-0.3,-1.7,-1.1,nt,-2.2,41.8*
O=C(O)CCN(CCC(=O)O)c1ccccc1,2.5,-0.7,-1.7,0.9,2.9,0.6
N#Cc1c(OCC(=O)c2ccccc2)nc2c(c1-c1ccco1)CCc1ccccc1-2,11.9,0.3,-3.9,1.5,-8.8,2.5
O=[N+]([O-])c1ccc(O)c(C2=NNC(c3ccccc3F)C2)c1 (stereo not given),8.3,2.1,-1.6,13.7,7.7,36.4*
COc1ccc(/C=C/c2nc(C#N)c(NCCN(C)C)o2)cc1OC,14.7,-1.7,-2.2,8.2,-1.1,27.6

# Compound activity (PubChem)
